Where “and” joins values, the source holds several entries; their conditions need not be identical. Equal entries are not always repeated.

One assay can be described thus: sensitizers of A549 cells to miR-34 induction, primary screen, imaging, A549 dox-inducible miR-34, nuclei and caspase counts (AID 1347080). Further: test concentration not given here. Particulars: A549 miR-34 inducible, Hoechst nuclei count, 48 h; measured here: total cells with miR-34 induction; stronger effect = lower value.
On to `N#C/C(=C\c1ccc(O)c(O)c1)C(=O)c1ccc(O)c(O)c1`, for which the cell count worked out at 9140.

`N=C(N)SCCc1cccc(CCSC(=N)N)c1`: the cell count is 6390.

For `COC(=O)[C@H]1[C@H]2C[C@@H]3c4[nH]c5cc(OC)ccc5c4CCN3C[C@H]2C[C@@H](OC(=O)/C=C/c2cc(OC)c(OC)c(OC)c2)[C@@H]1OC`, the cell count was determined as 7260.

On to `Oc1ccc(Cn2cc[nH]c2=S)cc1`, for which the cell count came out at 9950.

As for `CNc1ncnc2c1ncn2[C@H]1C[C@H](OP(=O)(O)O)[C@@H](COP(=O)(O)O)O1`, the cell count was 10600.

`Cc1nc(N=Nc2cc(S(=O)(=O)O)c3cc([N+](=O)[O-])cc(S(=O)(=O)O)c3c2)c(COP(=O)(O)O)c(C=O)c1O`: the cell count was 10500.

As for `COc1c(N2CC3CCCNC3C2)c(F)cc2c(=O)c(C(=O)O)cn(C3CC3)c12` (stereo not given), the cell count turned out to be 9060.

Regarding `NC(=S)c1ccc[n+]([C@@H]2O[C@@H](COP(=O)([O-])OP(=O)(O)OC[C@H]3O[C@@H](n4cnc5c(N)ncnc54)C(OP(=O)(O)O)[C@H]3O)C(O)C2O)c1` (stereo not given in full), the cell count worked out at 10100.

For `Cc1ccc2c(c1)C(N1CCN(C)CC1)=Nc1cccnc1N2`, the cell count stood at 8670.

For `NC(N)=N[C@@H](CCC(=O)O)C(=O)O`, the cell count is 9760 and 6110.

For `COc1cc(=O)n(C)c2c(OCC(O)C(C)(C)O)cccc12` (stereo not given), the cell count came out at 8320.

In the case of `N=S(=O)(O)Cc1noc2ccccc12`, the cell count amounted to 9240.

Consider `O=C(O)CCC/C=C\C[C@@H]1[C@@H](/C=C/[C@H](O)C2Cc3ccccc3C2)[C@@H](F)C[C@@H]1O`, for which the cell count was 9120 and 5490.

Turning to `Cc1ccc(NC(=O)CCCCCC(=O)Nc2ccccc2N)cc1`, the cell count was determined as 5390.

With `N=C(N)c1ccc(OCCCCCOc2ccc(C(=N)N)cc2)cc1` (tested in a mixture with another compound), the cell count came out at 3790.

Take `NCCC1CCCC(CCN)N1` (stereo not given): the cell count turned out to be 10800.

As for `Nc1ccn([C@@H]2O[C@H](CO)[C@@H](O)[C@@H]2O)c(=O)n1`, the cell count turned out to be 1860.

As to `CCCCCC(O)c1cccc(OCc2ccc3ccccc3n2)c1` (stereo not given), the cell count is 5590 and 5690.

For the compound `N=c1c[n+](N2CCOCC2)[n-]o1`, the cell count is 10300 and 10500.

`Nc1ccccc1NC(=O)CCCCCCC(=O)Nc1ccccc1`: the cell count turned out to be 5630.

On to `N=c1ccn2c(n1)OC1[C@@H](O)[C@@H](CO)O[C@H]12` (stereo not given in full), for which the cell count was 1970.

For the compound `CCOC(=O)C12CC1/C(=N/O)c1ccccc1O2` (stereo not given), the cell count came to 9720.

Take `C#C[C@]1(O)CCC2C3C(C)CC4=C(CCC(=O)C4)C3CC[C@@]21C` (stereo not given in full): the cell count worked out at 8730.

As to `O=C(O)CCC(=O)N1CCCC1C(=O)O` (stereo not given), the cell count turned out to be 9450.

With `N.N.N.N.N.N.N.N.N.N.N.N.N.N.O.O.[Cl-].[Cl-].[Cl-].[Cl-].[Cl-].[Cl-].[Ru+4].[Ru+5].[Ru+5]`, the cell count was 10700.

Take `O=C1O/C(=C/Br)CCC1c1cccc2ccccc12` (stereo not given): the cell count is 4330.

Take `NC[C@H]1O[C@@H](n2cnc3c(N)ncnc32)[C@H](O)[C@@H]1O`: the cell count was 9860.

For the compound `CC[C@@]1([C@@H]2O[C@@H]([C@H]3O[C@@](O)(CO)[C@H](C)C[C@@H]3C)C[C@@H]2C)CC[C@H]([C@]2(C)CC[C@]3(C[C@H](O)[C@@H](C)[C@@H]([C@@H](C)[C@@H](OC)C(C)C(=O)O)O3)O2)O1` (stereo not given in full), the cell count is 1810.

Consider `CN(C)C(=O)/N=N/C(=O)N(C)C`, for which the cell count was 10000.

Consider `N#C/C(=C\c1ccc(O)c(O)c1)C(=O)NCCCNC(=O)/C(C#N)=C/c1ccc(O)c(O)c1`, for which the cell count amounted to 9720.

As to `CCC[C@@H]1C[C@@H](C(=O)N[C@@H]([C@H]2O[C@H](SC)[C@H](O)[C@@H](O)[C@@H]2O)[C@@H](C)O)N(C)C1`, the cell count was 11000 and 8020.

Regarding `COc1c2c(nc3ccccc13)OC(C(C)(O)CO)C2` (stereo not given), the cell count turned out to be 8340.

As for `CC[C@@H]1Cc2cc(O)ccc2C2=C1c1ccc(O)cc1C[C@H]2CC`, the cell count came out at 4580.

As for `C[N+](C)(C)CCOP(=O)(O)OP(=O)([O-])OC[C@H]1O[C@@H](n2ccc(N)nc2=O)C(O)[C@H]1O` (stereo not given in full), the cell count was 10900.

On to `CCSC(N)=Nc1ccc(C(F)(F)F)cc1`, for which the cell count came out at 5930.

Take `Nc1nc(SCc2ccc([N+](=O)[O-])cc2)c2ncn([C@@H]3O[C@H](CO)[C@H](O)C3O)c2n1` (stereo not given in full): the cell count amounted to 10100.

For `NCCC(=O)NCCc1cnc[nH]1`, the cell count stood at 9030.

With `CC(=O)O[C@H]1CC2(C)[C@@H](C[C@@H](O)[C@H]3[C@@]4(C)CC[C@@H](O)[C@@H](C)[C@@H]4CC[C@@]32C)C1=C(CCC=C(C)C)C(=O)O` (stereo not given in full), the cell count stood at 9740.

As to `O[C@@H]1[C@@H](O)C=C2CCN3Cc4cc5c(cc4[C@H]1C23)OCO5` (stereo not given in full), the cell count came to 2250.

For `NC(N)=[N+]1CCc2ccccc2C1`, the cell count is 8570.

The assay is the same for the next values; noted with them: A549 miR-34 inducible, Hoechst nuclei count, 48 h; measured here: total cells without miR-34 induction.
In the case of `N#C/C(=C\c1ccc(O)c(O)c1)C(=O)c1ccc(O)c(O)c1`, the cell count is 9340.

As for `N=C(N)SCCc1cccc(CCSC(=N)N)c1`, the cell count is 6310.

As for `COC(=O)[C@H]1[C@H]2C[C@@H]3c4[nH]c5cc(OC)ccc5c4CCN3C[C@H]2C[C@@H](OC(=O)/C=C/c2cc(OC)c(OC)c(OC)c2)[C@@H]1OC`, the cell count worked out at 8390.

On to `Oc1ccc(Cn2cc[nH]c2=S)cc1`, for which the cell count worked out at 10600.

Consider `CNc1ncnc2c1ncn2[C@H]1C[C@H](OP(=O)(O)O)[C@@H](COP(=O)(O)O)O1`, for which the cell count is 9840.

With `Cc1nc(N=Nc2cc(S(=O)(=O)O)c3cc([N+](=O)[O-])cc(S(=O)(=O)O)c3c2)c(COP(=O)(O)O)c(C=O)c1O`, the cell count stood at 10300.

As to `COc1c(N2CC3CCCNC3C2)c(F)cc2c(=O)c(C(=O)O)cn(C3CC3)c12` (stereo not given), the cell count amounted to 10000.

For the compound `NC(=S)c1ccc[n+]([C@@H]2O[C@@H](COP(=O)([O-])OP(=O)(O)OC[C@H]3O[C@@H](n4cnc5c(N)ncnc54)C(OP(=O)(O)O)[C@H]3O)C(O)C2O)c1` (stereo not given in full), the cell count was determined as 10700.

For `Cc1ccc2c(c1)C(N1CCN(C)CC1)=Nc1cccnc1N2`, the cell count was 8630.

Regarding `NC(N)=N[C@@H](CCC(=O)O)C(=O)O`, the cell count was 10200 and 6580.

Consider `COc1cc(=O)n(C)c2c(OCC(O)C(C)(C)O)cccc12` (stereo not given), for which the cell count came out at 10400.

Regarding `N=S(=O)(O)Cc1noc2ccccc12`, the cell count turned out to be 9680.

As for `O=C(O)CCC/C=C\C[C@@H]1[C@@H](/C=C/[C@H](O)C2Cc3ccccc3C2)[C@@H](F)C[C@@H]1O`, the cell count was 9480 and 6340.

For `Cc1ccc(NC(=O)CCCCCC(=O)Nc2ccccc2N)cc1`, the cell count amounted to 5360.

For the compound `N=C(N)c1ccc(OCCCCCOc2ccc(C(=N)N)cc2)cc1` (tested in a mixture with another compound), the cell count is 3670.

`NCCC1CCCC(CCN)N1` (stereo not given): the cell count is 9840.

For the compound `Nc1ccn([C@@H]2O[C@H](CO)[C@@H](O)[C@@H]2O)c(=O)n1`, the cell count worked out at 1890.

Take `CCCCCC(O)c1cccc(OCc2ccc3ccccc3n2)c1` (stereo not given): the cell count was 6140 and 5820.

In the case of `N=c1c[n+](N2CCOCC2)[n-]o1`, the cell count was 10300 and 10700.

Turning to `Nc1ccccc1NC(=O)CCCCCCC(=O)Nc1ccccc1`, the cell count was determined as 5580.

For `N=c1ccn2c(n1)OC1[C@@H](O)[C@@H](CO)O[C@H]12` (stereo not given in full), the cell count stood at 1730.

Consider `CCOC(=O)C12CC1/C(=N/O)c1ccccc1O2` (stereo not given), for which the cell count was 9140.

For `C#C[C@]1(O)CCC2C3C(C)CC4=C(CCC(=O)C4)C3CC[C@@]21C` (stereo not given in full), the cell count came out at 9600.

Take `O=C(O)CCC(=O)N1CCCC1C(=O)O` (stereo not given): the cell count came out at 9740.

As to `N.N.N.N.N.N.N.N.N.N.N.N.N.N.O.O.[Cl-].[Cl-].[Cl-].[Cl-].[Cl-].[Cl-].[Ru+4].[Ru+5].[Ru+5]`, the cell count is 10400.

Turning to `O=C1O/C(=C/Br)CCC1c1cccc2ccccc12` (stereo not given), the cell count came to 4490.

With `NC[C@H]1O[C@@H](n2cnc3c(N)ncnc32)[C@H](O)[C@@H]1O`, the cell count was 9210.

As to `CC[C@@]1([C@@H]2O[C@@H]([C@H]3O[C@@](O)(CO)[C@H](C)C[C@@H]3C)C[C@@H]2C)CC[C@H]([C@]2(C)CC[C@]3(C[C@H](O)[C@@H](C)[C@@H]([C@@H](C)[C@@H](OC)C(C)C(=O)O)O3)O2)O1` (stereo not given in full), the cell count is 1730.

As for `CN(C)C(=O)/N=N/C(=O)N(C)C`, the cell count was determined as 9690.

For the compound `N#C/C(=C\c1ccc(O)c(O)c1)C(=O)NCCCNC(=O)/C(C#N)=C/c1ccc(O)c(O)c1`, the cell count turned out to be 9850.

With `CCC[C@@H]1C[C@@H](C(=O)N[C@@H]([C@H]2O[C@H](SC)[C@H](O)[C@@H](O)[C@@H]2O)[C@@H](C)O)N(C)C1`, the cell count is 11200 and 9400.

For the compound `COc1c2c(nc3ccccc13)OC(C(C)(O)CO)C2` (stereo not given), the cell count is 9080.

For the compound `CC[C@@H]1Cc2cc(O)ccc2C2=C1c1ccc(O)cc1C[C@H]2CC`, the cell count worked out at 3520.

As for `C[N+](C)(C)CCOP(=O)(O)OP(=O)([O-])OC[C@H]1O[C@@H](n2ccc(N)nc2=O)C(O)[C@H]1O` (stereo not given in full), the cell count was 10800.

For the compound `CCSC(N)=Nc1ccc(C(F)(F)F)cc1`, the cell count was found to be 5830.

Turning to `Nc1nc(SCc2ccc([N+](=O)[O-])cc2)c2ncn([C@@H]3O[C@H](CO)[C@H](O)C3O)c2n1` (stereo not given in full), the cell count worked out at 9310.

For the compound `NCCC(=O)NCCc1cnc[nH]1`, the cell count came out at 10000.

As to `CC(=O)O[C@H]1CC2(C)[C@@H](C[C@@H](O)[C@H]3[C@@]4(C)CC[C@@H](O)[C@@H](C)[C@@H]4CC[C@@]32C)C1=C(CCC=C(C)C)C(=O)O` (stereo not given in full), the cell count amounted to 9920.

Turning to `O[C@@H]1[C@@H](O)C=C2CCN3Cc4cc5c(cc4[C@H]1C23)OCO5` (stereo not given in full), the cell count stood at 2530.

Consider `NC(N)=[N+]1CCc2ccccc2C1`, for which the cell count is 8500.

The values are drawn from PubChem BioAssay.
